Results from PubChem BioAssay (NCATS).
Records with an inconclusive call do not appear. Where a call stands in place of a potency, no number is given. A number with no mark means an inactive call. The source made the active and inactive calls. Unless noted, calls follow the shape of the full dose curve. Numbered stars: 1 amine (or outer) side, 2 acyl side, 3 side chain; on linkers, the order of the positions; unused ones are H or OH. Square brackets hold non-standard residues; d marks the D form. Side chains are listed from the residue outwards. Peptide text beside a SMILES is read from it. * marks the point of attachment. Ethylenediamine = C(CN[*:2])N[*:1]; Hyp = O=C(O)[C@@H]1C[C@@H](O)CN1; Phg = N[C@H](C(=O)O)c1ccccc1; CO = O=C([*:1])[*:2]; Bn = c1ccc(C*)cc1

Assays:
[1] = Primary qHTS for inhibitors of SARS-S pseudo-typed particle cell entry (AID 1479145); details: outcome: dose series up to 57.1 µM unless noted; also: nearly all actives have a fitted effect of over 45% in size
[2] = Primary qHTS for Huh7 cytotoxicity: counterscreen for inhibitors of MERS-S pseudotyped particle cell entry (AID 1479147); details: outcome: dose series up to 57.1 µM unless noted
[3] = Primary qHTS for inhibitors of MERS-S pseudo-typed particle cell entry (AID 1479149); details: outcome: dose series up to 57.1 µM unless noted; also: nearly all actives have a fitted effect of over 60% in size
[4] = Primary qHTS for Vero E6 cytotoxicity: counterscreen for inhibitors of SARS-S pseudo-typed particle cell entry (AID 1479150); details: outcome: dose series up to 57.1 µM unless noted
[5] = Cytotoxicity counterscreen for inhibitors of SARS-CoV-2 cell entry (AID 1645845); details: outcome: dose series up to 57.1 µM unless noted; also: nearly all actives have a fitted effect of over 50% in size
Outline: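 ATP-content luminescence (ATPLite 1step, 15 min RT) read after 48 h compound exposure of Expi293F cells stably expressing human ACE2; normalized to cells-only wells and media-only wells.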

[6] = biological target: Cytochrome P450 2D6 (Homo sapiens) (UniProt P10635); experiment: Cytochrome P450 family 2 subfamily D member 6 (CYP2D6) small molecule antagonists: luciferase biochemical (cell-free) qHTS assay (AID 1645840; active = well fitted curve in the direction sought with a large enough effect in the repeat runs; an effect the other way counts as inactive or inconclusive; also: nearly all actives have a fitted effect of over 55% in size)
Cytochrome P450 2D6 (Homo sapiens), sequence (P10635 whole entry, looked up): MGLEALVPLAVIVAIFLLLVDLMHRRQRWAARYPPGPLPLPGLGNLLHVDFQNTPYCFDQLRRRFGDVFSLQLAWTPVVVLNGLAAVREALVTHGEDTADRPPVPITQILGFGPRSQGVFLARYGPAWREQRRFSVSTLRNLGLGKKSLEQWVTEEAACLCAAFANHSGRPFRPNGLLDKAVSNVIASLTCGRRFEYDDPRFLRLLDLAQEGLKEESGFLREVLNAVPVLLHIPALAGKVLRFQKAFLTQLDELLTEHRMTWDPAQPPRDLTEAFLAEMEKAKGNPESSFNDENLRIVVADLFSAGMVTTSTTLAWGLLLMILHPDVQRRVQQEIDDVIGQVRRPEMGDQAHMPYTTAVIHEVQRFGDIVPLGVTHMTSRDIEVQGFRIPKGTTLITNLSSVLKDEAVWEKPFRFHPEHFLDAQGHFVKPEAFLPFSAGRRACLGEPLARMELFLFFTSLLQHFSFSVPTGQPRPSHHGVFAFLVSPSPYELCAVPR
Outline: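 P450-Glo CYP2D6 system: proluciferin substrate converted by enzyme to luciferin, read by luminescence proportional to activity. Enzyme-substrate mix with compound 10 min at room temperature, then NADPH regeneration 1 h before detection reagent.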

[7] = biological target: Cytochrome P450 2C9 (Homo sapiens) (UniProt P11712); experiment: Cytochrome P450 family 2 subfamily C member 9 (CYP2C9) small molecule antagonists: luciferase biochemical (cell-free) qHTS assay (AID 1645842; active = well fitted curve in the direction sought with a large enough effect in the repeat runs; an effect the other way counts as inactive or inconclusive; also: potency is read from the fitted curve at half-maximal effect; nearly all actives have a fitted effect of over 55% in size)
Cytochrome P450 2C9 (Homo sapiens), sequence (P11712 whole entry, looked up): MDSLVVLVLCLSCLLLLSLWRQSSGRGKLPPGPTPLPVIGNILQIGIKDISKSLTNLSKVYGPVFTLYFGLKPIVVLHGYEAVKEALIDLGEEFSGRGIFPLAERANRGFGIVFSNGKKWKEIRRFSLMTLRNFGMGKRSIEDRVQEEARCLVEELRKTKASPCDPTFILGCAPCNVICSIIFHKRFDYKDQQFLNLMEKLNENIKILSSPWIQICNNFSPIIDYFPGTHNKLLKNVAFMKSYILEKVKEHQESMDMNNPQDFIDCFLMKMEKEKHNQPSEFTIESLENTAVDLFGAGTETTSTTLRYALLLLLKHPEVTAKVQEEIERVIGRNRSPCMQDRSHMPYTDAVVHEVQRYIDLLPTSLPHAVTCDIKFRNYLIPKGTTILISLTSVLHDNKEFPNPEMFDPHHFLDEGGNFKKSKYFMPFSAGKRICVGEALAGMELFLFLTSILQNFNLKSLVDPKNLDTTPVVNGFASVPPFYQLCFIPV
Outline: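 P450-Glo CYP2C9 system: proluciferin substrate with enzyme in mix containing 0.4% BSA, 10 min at room temperature, then NADPH regeneration solution added and incubated 1 h at 37C. Detection reagent stopped reaction; luminescence read after 20 min as RLU.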

[8] = biological target: Glutathione peroxidase 1 (Homo sapiens) (UniProt P07203); experiment: Primary qHTS Assay for Inhibitors of Recombinant Selenoprotein Glutathione Peroxidase 1 (GPX1) (AID 1845191; active = well fitted curve in the direction sought with a large enough effect; an effect the other way counts as inactive or inconclusive; also: nearly all actives have a fitted effect of over 65% in size)
Glutathione peroxidase 1 (Homo sapiens), sequence (P07203 whole entry, looked up): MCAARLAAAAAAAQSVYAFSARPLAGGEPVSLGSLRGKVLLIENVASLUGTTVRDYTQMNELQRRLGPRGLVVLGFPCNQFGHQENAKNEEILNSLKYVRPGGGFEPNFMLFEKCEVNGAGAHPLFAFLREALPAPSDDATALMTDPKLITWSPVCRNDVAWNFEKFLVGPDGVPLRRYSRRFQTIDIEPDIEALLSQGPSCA
Outline: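 NADPH consumption tracked by fluorescence at 340/450 nm between t=0 and t=15 min, room temperature. Final mix: 10 nM GPX1, 100 nM glutathione reductase, 1 mM GSH, 0.5 mM NADPH, 0.5 mM cumene hydroperoxide, 0.01% BSA; 30 min compound–enzyme preincubation.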

[9] = biological target: Phospholipid hydroperoxide glutathione peroxidase GPX4 (Homo sapiens) (UniProt P36969); experiment: Primary qHTS Assay for Inhibitors of Recombinant Selenoprotein Glutathione Peroxidase 4 (GPX4) (AID 1845192; active = well fitted curve in the direction sought with a large enough effect; an effect the other way counts as inactive or inconclusive; also: nearly all actives have a fitted effect of over 65% in size)
Phospholipid hydroperoxide glutathione peroxidase GPX4 (Homo sapiens), sequence (P36969 whole entry, looked up): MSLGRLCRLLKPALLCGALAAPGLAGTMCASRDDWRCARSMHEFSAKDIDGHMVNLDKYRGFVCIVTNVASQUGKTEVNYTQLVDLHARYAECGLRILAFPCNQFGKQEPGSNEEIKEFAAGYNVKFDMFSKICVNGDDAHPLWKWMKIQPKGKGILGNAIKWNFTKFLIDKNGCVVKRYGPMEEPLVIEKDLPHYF
Outline: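 NADPH consumption followed by fluorescence at 340/450 nm, t=0 and after 15 min at room temperature. Reaction started with cumene hydroperoxide (0.5 mM final) after 30 min compound–GPX4 preincubation; final 200 nM GPX4, 100 nM GR, 1 mM GSH, 0.5 mM NADPH.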

[10] = Primary qHTS to identify inhibitors of SARS-CoV-2 cell entry (AID 1645846); details: SARS-CoV-2 pseudovirus cell entry assay, luminescence; activity change, negative = inhibition: at 57.1 µM (top of the series) unless noted; also: nearly all actives have a fitted effect of over 45% in size
Outline: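 Using luciferase-reporting pseudoviruses carrying Wuhan-Hu-1 spike, the screen tracks entry into stably ACE2-expressing cells over 48 hr. Activity is expressed relative to spike particles versus particles lacking any fusion protein.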

| Structure (SMILES) | Potency [1] | Potency [2] | Potency [3] | Potency [4] | Potency [5] | Potency [6] | Potency [7] | Potency [8] | Potency [9] | Potency [10] |
| --- | --- | --- | --- | --- | --- | --- | --- | --- | --- | --- |
| COc1ccc(CCNCC(O)COc2cccc(C)c2)cc1OC (stereo unspecified) | inactive | inactive | inactive | inactive | inactive |  |  |  |  |  |
| NCCCC[C@@H]1NC(=O)[C@@H](Cc2c[nH]c3ccccc23)NC(=O)[C@H](c2ccccc2)NC(=O)[C@@H]2C[C@@H](OC(=O)NCCN)CN2C(=O)[C@H](Cc2ccccc2)NC(=O)[C@H](Cc2ccc(OCc3ccccc3)cc2)NC1=O (cyclo([Hyp]([CO-Ethylenediamine])[Phg][dW]KY(Bn)F)) | inactive | inactive | inactive | inactive | inactive |  |  |  |  |  |
| C[N+](C)(C)C1CCC(CC2CCC([N+](C)(C)C)CC2)CC1 (stereo unspecified) | inactive | inactive | inactive | inactive |  |  |  |  |  |  |
| CCOC(=O)C=C(C)C=CC[C@@H](C)CCCC(C)C | inactive | inactive | inactive | inactive | inactive | inactive | 10.7 µM (active) | inactive | inactive |  |
| NCCCC(N)C(=O)O (stereo unspecified) | inactive | inactive | inactive | inactive | inactive |  |  |  |  |  |
| C[C@]12C[C@@H]3S[C@H]3C[C@@H]1CC[C@H]1[C@H]3CC[C@@H](O)[C@@]3(C)CC[C@@H]12 | inactive | inactive | inactive | inactive | inactive | inactive | 0.107 µM (active) |  |  | inactive |
